Source: PubChem BioAssay AID1159580 (chemical genetic matrix, 2015)
Several values for one entry are separate records, joined by “and”; a condition that tells them apart may be missing. Equal entries are not always repeated. Out of some 5,500 compounds screened, about 2,000 (36%) were called active. Another 18% or so got no clear call; they are omitted. Cut-off read from the data, not from the text of the source: active = normalized growth mostly below about 0.91 (no sharp cut-off); inconclusive = no clear call, values can overlap the other calls; inactive = mostly above about 0.92. The list shows a part of the results. More than one record can exist for a structure, and the calls need not agree.

Assay: chemical genetic growth profiling, strain panel (AID 1159580);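 note: tested at 20 µM; growth read once vehicle control cultures reached saturation at 30 °C; 1 = growth at the plate median or of vehicle wells; lower values mean less growth of the strain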
Details: S. cerevisiae deletion strains, growth OD

Measured: normalized growth

O=C(O)c1ccccc1Nc1cccc(C(F)(F)F)c1
inactive: locus YBR023C, strain chs3, stronger effect = lower value 0.924 | locus YBR229C, strain ROT2, stronger effect = lower value 0.983 | locus YCL029C, strain bik1, stronger effect = lower value 0.999 | locus YDL101C, strain DUN1, stronger effect = lower value 0.972 | locus YDL185W, strain tfp1, stronger effect = lower value 0.979 | locus YDL192W, strain arf1, stronger effect = lower value 0.974 | locus YDR101C, strain arx1, stronger effect = lower value 0.984 | locus YDR150W, strain NUM1, stronger effect = lower value 0.996 | locus YDR162C, strain NBP2, stronger effect = lower value 0.852 | locus YDR195W, strain ref2 0.998 | locus YDR318W, strain mcm21, stronger effect = lower value 0.959 | locus YDR388W, stronger effect = lower value 0.975 | locus YEL061C, strain CIN8, stronger effect = lower value 0.952 | locus YER110C, stronger effect = lower value 1.01 | locus YGL078C, strain dbp3, stronger effect = lower value 0.979 | locus YGL086W, strain mad1, stronger effect = lower value 0.96 | locus YGL248W, strain PDE1, stronger effect = lower value 0.92 | locus YGR135W, strain pre9, stronger effect = lower value 0.895 | locus YHR013C, strain ard1, stronger effect = lower value 0.988 | locus YHR079C, strain IRE1 (second series), stronger effect = lower value 0.988 | locus YHR094C, strain hxt1, stronger effect = lower value 1 | locus YHR200W, strain rpn10, stronger effect = lower value 0.95 | locus YIL073C, strain SPO22, stronger effect = lower value 0.858 | locus YIL125W, strain kgd1, stronger effect = lower value 0.981 | locus YIR030C, strain dcg1, stronger effect = lower value 0.965 | locus YJL134W, strain LCB3, stronger effect = lower value 0.994 | locus YJL168C, strain set2, stronger effect = lower value 0.99 | locus YJL187C, strain SWE1 (second series), stronger effect = lower value 0.941 | locus YJR075W, strain HOC1, stronger effect = lower value 0.93 | locus YKL009W, strain mrt4, stronger effect = lower value 0.896 | locus YKL068W, stronger effect = lower value 0.99 | locus YKL085W, strain MDH1 (second series), stronger effect = lower value 0.957 | locus YKL085W, strain MDH1, stronger effect = lower value 0.957 | locus YKL190W, strain CNB1, stronger effect = lower value 0.962 | locus YLR039C, strain RIC1, stronger effect = lower value 0.808 | locus YLR058C, strain SHM2, stronger effect = lower value 0.951 | locus YLR102C, strain apc9, stronger effect = lower value 0.982 | locus YLR262C, strain YPT6, stronger effect = lower value 0.821 | locus YLR268W, strain sec22, stronger effect = lower value 0.914 | locus YLR357W, strain rsc2, stronger effect = lower value 0.873 | locus YLR371W, strain rom2, stronger effect = lower value 0.987 | locus YML016C, strain PPZ1, stronger effect = lower value 0.991 | locus YML032C, strain rad52, stronger effect = lower value 0.933 | locus YML124C, strain tub3, stronger effect = lower value 0.97 | locus YMR078C, strain ctf18, stronger effect = lower value 0.98 | locus YMR223W, strain ubp8, stronger effect = lower value 0.945 | locus YMR307W, strain GAS1, stronger effect = lower value 0.842 | locus YNL067W, strain RPL9B, stronger effect = lower value 0.967 | locus YNL128W, strain TEP1, stronger effect = lower value 1.01 | locus YNL153C, strain GIM3, stronger effect = lower value 0.937 | locus YNL248C, strain rpa49, stronger effect = lower value 0.921 | locus YNL250W, strain rad50, stronger effect = lower value 0.994 | locus YNL271C, strain bni1, stronger effect = lower value 0.982 | locus YNL298W, strain CLA4, stronger effect = lower value 0.928 | locus YNR052C, strain pop2, stronger effect = lower value 0.993 | locus YOL012C, strain htz1 0.909 | locus YOL147C, strain pex11, stronger effect = lower value 0.975 | locus YOR061W, strain CKA2, stronger effect = lower value 0.947 | locus YOR069W, strain VPS5, stronger effect = lower value 0.991 | locus YOR136W, strain idh2, stronger effect = lower value 0.983 | locus YOR144C, strain elg1, stronger effect = lower value 0.978 | locus YOR316C, strain cot1, stronger effect = lower value 0.988 | locus YPL106C, strain sse1, stronger effect = lower value 0.968 | locus YPR119W, strain clb2, stronger effect = lower value 0.988 | locus YPR141C, strain kar3, stronger effect = lower value 0.99 | locus YPR163C, strain tif3, stronger effect = lower value 0.952 | locus YPR167C, strain met16, stronger effect = lower value 0.944 | strain wtn01, stronger effect = lower value 0.954
0.119 (active) and 0.83 (inactive): locus YJL095W, strain BCK1, stronger effect = lower value
0.134 (active) and 0.985 (inactive): locus YHR030C, strain SLT2, stronger effect = lower value
active: locus YAL013W, strain DEP1, stronger effect = lower value 0.857 | locus YAL021C, strain ccr4, stronger effect = lower value 0.847 | locus YAL026C, strain drs2, stronger effect = lower value 0.837 | locus YAL030W, strain snc1, stronger effect = lower value 0.817 | locus YBL061C, strain skt5, stronger effect = lower value 0.845 | locus YBR009C, strain hhf1, stronger effect = lower value 0.848 | locus YBR021W, strain FUR4, stronger effect = lower value 0.764 | locus YBR171W, strain sec66, stronger effect = lower value 0.69 | locus YBR231C, strain swc5, stronger effect = lower value 0.827 | locus YBR279W, strain paf1, stronger effect = lower value 0.859 | locus YCL011C, strain gbp2, stronger effect = lower value 0.86 | locus YCL016C, strain dcc1, stronger effect = lower value 0.87 | locus YCL069W, strain vba3, stronger effect = lower value 0.834 | locus YCR088W, strain abp1, stronger effect = lower value 0.793 | locus YDL005C, strain med2, stronger effect = lower value 0.882 | locus YDL035C, strain GPR1, stronger effect = lower value 0.844 | locus YDL040C, strain nat1, stronger effect = lower value 0.852 | locus YDL074C, strain BRE1, stronger effect = lower value 0.768 | locus YDR001C, strain nth1, stronger effect = lower value 0.805 | locus YDR069C, strain doa4, stronger effect = lower value 0.896 | locus YDR137W, strain rgp1, stronger effect = lower value 0.623 | locus YDR159W, strain sac3, stronger effect = lower value 0.661 | locus YDR297W, strain sur2, stronger effect = lower value 0.849 | locus YDR334W, strain swr1, stronger effect = lower value 0.788 | locus YDR335W, strain msn5, stronger effect = lower value 0.849 | locus YDR392W, strain spt3, stronger effect = lower value 0.721 | locus YDR502C, strain sam2, stronger effect = lower value 0.915 | locus YEL003W, strain gim4, stronger effect = lower value 0.842 | locus YEL037C, strain rad23, stronger effect = lower value 0.831 | locus YEL061C, strain CIN8 (second series), stronger effect = lower value 0.815 | locus YER015W, strain faa2, stronger effect = lower value 0.869 | locus YER016W, strain bim1, stronger effect = lower value 0.837 | locus YER111C, strain swi4, stronger effect = lower value 0.829 | locus YER155C, strain BEM2 (second series), stronger effect = lower value 0.763 | locus YER155C, strain BEM2, stronger effect = lower value 0.914 | locus YER167W, strain BCK2, stronger effect = lower value 0.833 | locus YFR010W, strain ubp6, stronger effect = lower value 0.858 | locus YGL167C, strain pmr1, stronger effect = lower value 0.751 | locus YGL173C, strain kem1, stronger effect = lower value 0.843 | locus YGL227W, strain vid30, stronger effect = lower value 0.812 | locus YGL240W, strain doc1, stronger effect = lower value 0.853 | locus YGL253W, strain hxk2, stronger effect = lower value 0.811 | locus YGR229C, strain SMI1, stronger effect = lower value 0.727 | locus YGR252W, strain gcn5, stronger effect = lower value 0.645 | locus YHR027C, strain rpn1, stronger effect = lower value 0.862 | locus YHR079C, strain IRE1, stronger effect = lower value 0.126 | locus YHR129C, strain ARP1, stronger effect = lower value 0.918 | locus YHR142W, strain chs7, stronger effect = lower value 0.775 | locus YIL066C, strain RNR3, stronger effect = lower value 0.824 | locus YJL092W, strain hpr5, stronger effect = lower value 0.801 | locus YJL095W, strain BCK1 (second series), stronger effect = lower value 0.848 | locus YJL115W, strain asf1, stronger effect = lower value 0.843 | locus YJL129C, strain trk1, stronger effect = lower value 0.565 | locus YJL154C, strain vps35, stronger effect = lower value 0.792 | locus YJL164C, strain tpk1, stronger effect = lower value 0.873 | locus YJL166W, strain qcr8, stronger effect = lower value 0.853 | locus YJL187C, strain SWE1, stronger effect = lower value 0.833 | locus YJR043C, strain POL32, stronger effect = lower value 0.775 | locus YJR066W, strain TOR1, stronger effect = lower value 0.00921 | locus YKL160W, strain elf1, stronger effect = lower value 0.835 | locus YKR001C, strain vps1, stronger effect = lower value 0.85 | locus YKR026C, strain gcn3, stronger effect = lower value 0.79 | locus YKR091W, strain srl3, stronger effect = lower value 0.826 | locus YLL001W, strain dnm1, stronger effect = lower value 0.833 | locus YLL026W, stronger effect = lower value 0.829 | locus YLL041C, strain sdh2, stronger effect = lower value 0.803 | locus YLR027C, strain aat2, stronger effect = lower value 0.865 | locus YLR113W, strain HOG1, stronger effect = lower value 0.137 | locus YLR221C, strain rsa3, stronger effect = lower value 0.838 | locus YLR258W, strain gsy2, stronger effect = lower value 0.83 | locus YLR262C, strain YPT6 (second series), stronger effect = lower value 0.634 | locus YLR320W, strain mms22, stronger effect = lower value 0.833 | locus YLR330W, strain CHS5, stronger effect = lower value 0.883 | locus YLR342W, strain FKS1 (second series), stronger effect = lower value 0.713 | locus YLR342W, strain FKS1, stronger effect = lower value 0.831 | locus YLR370C, strain arc18, stronger effect = lower value 0.808 | locus YLR384C, strain iki3, stronger effect = lower value 0.818 | locus YLR418C, strain cdc73, stronger effect = lower value 0.729 | locus YML120C, strain ndi1, stronger effect = lower value 0.842 | locus YMR058W, strain fet3, stronger effect = lower value 0.824 | locus YMR125W, strain sto1, stronger effect = lower value 0.835 | locus YMR129W, stronger effect = lower value 0.812 | locus YMR205C, strain PFK2, stronger effect = lower value 0.81 | locus YMR231W, strain pep5, stronger effect = lower value 0.817 | locus YNL071W, strain lat1, stronger effect = lower value 0.849 | locus YNL183C, strain NPR1, stronger effect = lower value 0.0159 | locus YNL209W, strain ssb2, stronger effect = lower value 0.862 | locus YNL233W, strain BNI4, stronger effect = lower value 0.852 | locus YNL307C, strain MCK1, stronger effect = lower value 0.695 | locus YNL322C, strain KRE1 (second series), stronger effect = lower value 0.801 | locus YNR049C, strain mso1, stronger effect = lower value 0.813 | locus YOR001W, strain rrp6, stronger effect = lower value 0.872 | locus YOR070C, strain gyp1, stronger effect = lower value 0.848 | locus YOR080W, strain dia2, stronger effect = lower value 0.847 | locus YOR083W, strain WHI5, stronger effect = lower value 0.834 | locus YOR106W, strain vam3, stronger effect = lower value 0.821 | locus YOR184W, strain ser1, stronger effect = lower value 0.819 | locus YOR231W, strain MKK1, stronger effect = lower value 0.105 | locus YOR265W, strain rbl2, stronger effect = lower value 0.843 | locus YOR270C, strain vph1, stronger effect = lower value 0.674 | locus YOR290C, strain snf2, stronger effect = lower value 0.852 | locus YPL051W, strain arl3, stronger effect = lower value 0.831 | locus YPL078C, strain atp4, stronger effect = lower value 0.807 | locus YPL240C, strain hsp82, stronger effect = lower value 0.836 | locus YPL256C, strain CLN2, stronger effect = lower value 0.116
